Compound activity from PubChem.
Compounds with a hit are over-represented: about 2.4% of the library has one in this group of screens.
PABP polyA inh – PABP poly(A) RNA binding inhibitors, primary screen, biochemical, fluorescence polarization, uHTS | calls only at 35 µM | hit rate 1% among 290,000 | AID 2014, 2009;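 also: calls also rest on retests at 20 µM and on dose response follow-up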
eIF4H inh – human eIF4H binding inhibitors, primary screen, translation initiation inhibitor project, biochemical, uHTS, fluorescence polarization; Eukaryotic translation initiation factor 4H (Homo sapiens), Q15056; eIF4H fluorescence polarization binding assay; inhibition, % at 35 µM; hit rate 0.94% among 290,000;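 also: calls also rest on retests at 20 µM and on dose response follow-up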
PABP1 MLLE inh – inhibitors of PABP1 MLLE–PAM2 peptide binding, primary screen, biochemical, fluorescence polarization, FITC-PAM2, GST-MLLE; Polyadenylate-binding protein 1 (Homo sapiens), P11940; inhibition, % at 20 µM; hit rate 0.36% among 360,000; AID 588489, 2011; in the data active = inhibition above about 35%, passing the limit was not always enough;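 also: plate controls were DMSO wells with GST-MLLE for no effect and wells lacking GST-MLLE protein for full effect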
PHOSPHO1 block – PubChem AID 1565 | recombinant PHOSPHO1, absorbance phosphatase assay | Phosphoethanolamine/phosphocholine phosphatase (Homo sapiens), Q8TCT1 | inhibition, % at 13.3 µM | hit rate 1.1% among 290,000; in the data active = inhibition above about 60%
Target sequence (Q8TCT1 whole entry, looked up): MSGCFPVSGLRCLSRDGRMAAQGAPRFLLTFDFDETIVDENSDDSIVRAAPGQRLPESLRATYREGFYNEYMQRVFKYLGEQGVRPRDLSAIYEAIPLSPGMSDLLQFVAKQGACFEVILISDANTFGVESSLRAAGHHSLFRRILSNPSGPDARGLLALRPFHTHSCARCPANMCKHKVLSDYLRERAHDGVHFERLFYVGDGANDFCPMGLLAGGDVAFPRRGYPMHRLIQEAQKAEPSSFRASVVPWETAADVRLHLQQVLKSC
Efa HMGR inh – inhibitors of E. faecalis class II HMGR, primary screen, biochemical, Enterococcus faecalis | AID 1066, 2008 | purified E. faecalis HMGR, NADPH absorbance 340 nm kinetic | hit rate 0.41% among 190,000 | inhibition, % at 10 µM;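 active = inhibition above a set limit, the median over all tested compounds plus 3 SD, cut at about 9.5% in these data; inconclusive = no clear call, values can overlap the other calls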;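 also: enzyme runs in reverse so mevalonate oxidation gives rising NADPH absorbance; 0% = complete reaction with DMSO and 100% = background rate lacking mevalonate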
* hit, by the source's call; i = inactive; ? = inconclusive; · = no result shown; + = active, no number. Unless noted, no rule for the calls is given here.

SMILES	PABP polyA inh	eIF4H inh	PABP1 MLLE inh	PHOSPHO1 block	Efa HMGR inh
O=C(O)c1ccc(CN2C(=O)c3cccc4c([N+](=O)[O-])ccc(c34)C2=O)cc1	+	81*	51*	27	·
Cc1cccn2c(=O)c(C=O)c(N3CCCCC3)nc12	i	5	12	-6	-4
CSc1nc(SCCO)c2sc3nc(-c4ccco4)c4c(c3c2n1)CC(C)(C)OC4	+	44	-13	76*	2
CC(CCc1ccccc1)NC(=O)/C=C/c1ccc(F)cc1 (configuration not stated)	i	9	·	-15	-2
O=C1N/C(=C/c2ccc(N3CCCC3)cc2)C(=O)N1c1ccccc1	i	1	-66	5	0
O=c1c2ccccc2ncn1Cc1ccc(Cl)c(Cl)c1	i	2	6	32	·
CCN1C(=O)/C(=C/c2ccc(OC)c(OC)c2)N=C1SCC(=O)NCc1ccco1	i	12	38*	2	-5
CCOC(=O)CNC(=O)CSc1nnc(-c2ccco2)n1Cc1ccco1	i	8	-79	92*	0
CCCCN1C(=O)N(C)C2NC(=O)NC21 (configuration not stated)	i	2	2	5	0
CN(C)S(=O)(=O)c1ccc(C(=O)NCc2ccccn2)cc1	i	6	-13	62*	-4
CC(C(=O)NC1C(=O)N2C(C(=O)O)=C(CSc3nnnn3C)CSC12)n1cc(Cl)cn1 (configuration not stated)	i	7	43*	-10	-1
CC[C@]12C(=O)N(C)C[C@H]([C@@H]3C(=O)N(C)C(=O)[C@@H]31)N2C(=O)c1ccc(C(C)(C)C)cc1	·	·	3	·	·
Cc1ccc(S(=O)(=O)Nc2ccc3c(c2)OCCO3)cc1	i	2	-12	44	-1
COC(=O)Cn1ncn2c(cc3oc(C)cc32)c1=O	i	-7	-2	66*	-4
Cc1cccn2c(=O)c3cc(C#N)c(=NC(=O)c4cccs4)n(CC(C)C)c3nc12	i	69	19	21	·
Cc1cc(C)n2nc(C(=O)OCC(=O)c3ccccc3Cl)nc2n1	·	·	2	·	·
COc1ccc(CCNC(=O)C2(C)CCC(=O)N2Cc2ccc(C)cc2)cc1OC (configuration not stated)	i	-8	16	28	·
CCN=c1scc(-c2ccco2)n1/N=C/c1ccc(OC)c(O)c1	i	4	14	-7	4
Nc1nc(SCCO)[nH]c(=O)c1NC(=O)c1ccccc1F	i	0	39	-16	2
Cn1c2ccccc2c2ccc3c(c21)C(=O)C=CC3=O	·	·	31	·	·
O=C(NC(=S)Nc1ccc2c(c1)OCO2)c1ccccc1	i	0	17	-65	-7
COc1ccccc1Nc1nnc(SCC(=O)c2cc(C)n(CC3CCCO3)c2C)s1 (configuration not stated)	i	-2	-37	93*	-2
CC(SC1=NCCN1S(=O)(=O)c1ccccc1)c1ccccc1 (configuration not stated)	i	-4	10	61*	·
CC1CCCC(NC(=O)CN(C)S(=O)(=O)c2cnc[nH]2)C1C (configuration not stated)	i	-2	1	-13	14*
CN(Cc1ccc(OC(F)F)cc1)C(=O)c1ccc2nccnc2c1	i	-3	2	-7	-6
SMILES	PABP polyA inh	eIF4H inh	PABP1 MLLE inh	PHOSPHO1 block	Efa HMGR inh
COC(=O)C1=COC(OC2OC(CO)C(O)C(O)C2O)C2C1C=CC2(O)CO (configuration not stated)	+	89*	-1	31	·
Cc1ccc(S(=O)(=O)N2CC(O)C[C@H]2C(=O)OCC(=O)N2CCN(c3ccc(F)cc3)CC2)cc1C (some centres not stated)	·	·	12	·	·
Cc1ccc(Cn2c(=N)c(C(=O)NCc3ccco3)cc3c(=O)n4ccccc4nc32)cc1	+	75*	-31	20	-6
O=C(/C=C/c1ccccc1Cl)Nc1ccncc1	i	-5	-1	5	1
Cn1cccc1/C=C1\SC(=S)N(NC(=O)c2ccccc2O)C1=O	+	82*	-136	-8	·
O=C1C([N+](=O)[O-])=C(O)c2cccc3cccc1c23	+	85*	·	7	·
CC1=NN(C(=O)c2ccccc2-n2cccc2)C(O)(C(F)(F)F)C1 (configuration not stated)	+	54*	-8	7	-7
CCCN1C(=O)CC(c2ccc(OC)c(OC)c2)C1=O (configuration not stated)	·	·	10	·	·
Nc1ncnc2c1ncn2[C@@H]1O[C@H](CNS(=O)(=O)c2ccc3c(c2)CCN(C(=O)C(F)(F)F)C3)[C@@H](O)[C@H]1O	·	·	3	·	·
O=C(Nc1ccccc1)N(C1=NCCC1)c1ccccc1	i	-4	-13	24	·
CC(=O)Oc1cccc(/C=c2\sc3nc(-c4ccco4)nn3c2=O)c1	i	18	16	24	1
O=C(C[n+]1cccc(CNC(=O)c2ccc(OC(F)F)cc2)c1)c1ccccc1	i	0	7	61*	-2
CS(=O)(=O)c1ccc(NC(=O)c2ccc3c(c2)S(=O)(=O)N=C2CCCCCN23)cc1	·	·	11	·	·
Cc1ccc(/C=C2\SC(=S)N(Cc3ccccc3)C2=O)o1	i	13	7	67*	-5
Cc1cc(C(=O)CSc2nnc(-c3cccnc3)n2-c2ccccc2F)c(C)n1CC1CCCO1 (configuration not stated)	i	23	-19	53	2
CCOC(=O)CCSc1nc(-c2ccc3c(c2)OCO3)cc(C(F)(F)F)c1C#N	i	-6	-5	18	-3
CCn1c(O)c(C#N)c(C)cc1=O	i	78*	13	-2	·
COc1ccc(S(=O)(=O)N2CCC(O)(c3ccc(Cl)cc3)CC2)cc1OC	i	-11	-1	64*	·
CCc1ccccc1NC(=O)C1CCCN(S(=O)(=O)c2ccc3c(c2)CC(C)N3C(C)=O)C1 (configuration not stated)	i	7	8	20	·
Cc1c(NC(=S)NC(=O)c2ccc(COc3ccccc3)cc2)cccc1C(=O)O	i	8	39*	43	·
CC(C)(C)NC(=O)CSc1nnc(-c2ccccn2)n1Cc1ccccc1	i	-3	1	5	·
Nc1ccc2c3c(cccc13)-c1ccccc1-2	·	·	i	·	·
Cc1ccc(NS(=O)(=O)c2ccc3c(c2)NC(=O)CCS3)c(C)c1	i	4	0	-4	·
CC(C)OC(=O)CC(=O)CSc1nc(-c2ccc(F)cc2)cc(-c2ccccc2)c1C#N	+	88*	20	-8	-6
Cc1cccc(-n2c(-c3csc(C)c3)n[nH]c2=S)c1	i	10	13	99*	4
COCCOC(=O)C1=C(C)NC(=O)NC1c1c(Cl)nc2ccccn2c1=O (configuration not stated)	i	32	41*	0	-1
COCCn1c(Cc2ccccc2)nnc1SCC(=O)N1CCCC1=O	·	·	-54	·	·
CCOC(=O)c1c(-c2ccc(F)cc2)csc1NC(=O)C1CC=CCC1C(=O)O (configuration not stated)	?	?	39	-99	-4
COc1cccc(CN(C)C(=O)c2ccc3nccnc3c2)c1	+	88*	-5	20	2
